Among the data in PubChem BioAssay AID485297 (National Center for Advancing Translational Sciences (NCATS), 2010) are Potency and activation, negative = inhibition values, retold here.

Out of some 320,000 compounds screened, about 9,100 (2.8%) were called active. Entries that show only a call come without a potency. Roughly 3% stayed inconclusive and do not appear here. The sample as a whole holds a higher share of actives than the screen did. Values without a mark were called inactive. Calls come from the whole dose curve; as a rule, active = well fitted activation curve with a large enough effect; inconclusive = small, poorly fitted or top-dose-only effect; inactive = no such curve, though single readings can be large or run the other way.
Potency is the fitted concentration of half-maximal effect.

The assay is described as follows: qHTS Assay for Rab9 Promoter Activators. Note: nearly all actives have a fitted effect of over 60% in size. The note with it: Huh7 Rab9 promoter-luciferase reporter, luminescence, 24 h; series mostly up to 9.22 µM. The essentials:
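Cells were plated at 1500 per well in reduced-serum medium with 10% FBS and left 2 h. Compound in DMSO was then added for 24 h at 37 °C. Reporter signal was read by luminescence after 10 min with luciferase detection reagent.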
In general terms: Quantitative high-throughput screening tests each substance at several concentrations.
Turning to `COc1ccc(CNC(=O)COC(=O)c2ccc(C)c(S(=O)(=O)N3CCOCC3)c2)cc1OC`, the Potency result was “inactive”.

In the case of `CCOc1ncccc1C(=O)OCC(=O)c1c[nH]c2ccccc12`, the Potency entry is “inactive”. The same measure, in the same setting: next, `Cc1ccc(NC(=O)CCC(=O)N2CCC(c3ccccc3)=N2)cc1S(=O)(=O)N1CCCCC1`: “inactive”. `CCC(=O)Nc1ccc(C(=O)Nc2cc(C)on2)cc1`: the Potency entry was “inactive”.

As to `Nc1c(N(CCCO)C(=O)C2CCCC2)c(=O)[nH]c(=O)n1Cc1ccccc1`, the Potency result is “inactive”.

Take `O=C(CCCc1ccccc1)NCc1ccccc1`: the Potency entry was “inactive”.

On to `COc1ccc(C[C@H](C(=O)O)N2C(=O)c3ccc(C(=O)O)cc3C2=O)cc1`, for which the Potency entry was “inactive”. Turning to `Nc1ccn(CC(=O)N2CCN(c3ccccn3)CC2)c(=O)n1`, the Potency entry was “inactive”. Still for that read-out and setting: next, `c1ccc(CN2CCC(N=C3NN=C(c4ccc5c(c4)OCCO5)CS3)CC2)cc1`: “inactive”; `CC(=O)Nc1cccc(C(=O)OCC(=O)Nc2nnc(-c3ccccc3)o2)c1`: “inactive”; `COc1ccc(-c2cc(C(=O)NCCCN3CCOCC3)no2)cc1`: “inactive”.

Turning to `c1cnc(N2CCN(c3ccc4ccccc4n3)CC2)nc1`, the Potency was 3.16 µM (active). The same measure, in the same setting: then `Cc1ccc(C(=O)Nc2cccc3ncccc23)cc1[N+](=O)[O-]`, with “inactive”. Same read-out and setting: next, `CC(=O)Nc1ccc(NC(=O)C(NS(=O)(=O)c2ccc3c(c2)OCCO3)C(C)C)cc1` (stereo not given): “inactive”. Same read-out and setting: next, `CCOc1ccc(NC(=O)CN(C)C(=O)c2cccc(S(=O)(=O)N3CCCC3)c2)cc1OCC`: “inactive”; `CCOC(=O)c1ccc(NC(=O)CNC(=O)c2ccco2)cc1`: “inactive”. For `Cc1ccc(CNC(=O)c2cccc3c2C(=O)c2ccc(N4CCC(C)CC4)cc2S3(=O)=O)cc1`, the Potency entry is “inactive”. Consider `O=C(Nc1ccc(Br)cn1)c1ccc([N+](=O)[O-])cc1Cl`, for which the Potency was 2.51 µM (active). For the compound `Cc1ccc(NC(=O)c2csc3c2CCCC3)cc1`, the Potency is 1.41 µM (active). With `O=C(c1ccc(F)cc1)n1cc(C(=S)N2CCOCC2)c2ccccc21`, the Potency result was “inactive”. As to `Cc1ccccc1N/N=C/c1ccc(N2CCOCC2)cc1`, the Potency is 2 µM (active).

On to `CC1CCCC(C)N1C(=O)CSc1nnnn1C1CCCC1` (stereo not given), for which the Potency entry is “inactive”. For the compound `Cc1ccc(S(=O)(=O)N2CCN(C(=O)N3CCOCC3)CC2)c(C)c1`, the Potency result is “inactive”. The same measure, in the same setting: next, `NS(=O)(=O)c1ccccc1NC(=O)c1c(O)c2ccccc2[nH]c1=O`: 0.447 µM (active). In the case of `CCN(CC)CCCNC(=O)COc1ccc2oc3c(c2c1)CCCC3`, the activation, negative = inhibition is 1.01% [at 1.84 µM].

Take `O=C(CSc1nc2ccccc2[nH]1)Nc1nc(-c2ccccc2)c(-c2ccccc2)o1`: the Potency result was “inactive”. On the same count and under the same terms, next, `CC1CCN(C(=O)/C(=C\c2ccccc2F)NC(=O)c2ccccc2)CC1`: “inactive”; `Cc1ccc2c(c1)c1ncnc(N3CCc4ccccc4C3)c1n2C`: “inactive”; `Cc1nc2cc(NC(=O)Nc3cccc(F)c3)ccc2n1C`: 0.0891 µM (active).

As to `O=C(COC(=O)c1ccc2c(c1)OCCO2)NCc1ccccc1`, the Potency result is “inactive”. On the same count and under the same terms, then `CCCC(=O)n1nc(-c2ccccc2)nc1N`, with “inactive”; and `C/C(=N\NC(=O)C(N)=O)c1ccc2c(c1)OCCO2`, with “inactive”; and `C/C(=N\NC(=O)c1ccccc1F)c1ccccn1`, with 0.316 µM (active).

Take `COc1cccc(CNC(=O)CN2C(=O)NC(Cc3ccccc3)(c3ccccc3)C2=O)c1` (stereo not given): the Potency entry is “inactive”. The same measure, in the same setting: next, `CCOc1ccc2nc(C(=O)N3CCCC(C)C3)sc2c1` (stereo not given): 1.78 µM (active); `COc1ccc(S(=O)(=O)N2CCOCC2)cc1NC(=O)CSc1cc(C)ccc1C`: “inactive”. Consider `COc1ccccc1Nc1nnc(SC(C)C(=O)NC2CC2)s1` (stereo not given), for which the Potency entry is “inactive”. As to `CCOc1ncccc1C(=O)Nc1ccc(S(=O)(=O)Nc2nc(C)cc(C)n2)cc1`, the Potency entry was “inactive”. The same measure, in the same setting: then `COCCn1c(C)cc(C(=O)CSc2nnc(C3CC3)n2C2CC2)c1C`, with “inactive”. The same measure, in the same setting: then `O=C(NCc1cccc(Cl)c1)C1=CC=CN2CCS(=O)(=O)N=C12`, with “inactive”.

With `CCCNC(=O)c1ccc(Cl)c(Cl)c1`, the Potency result was “inactive”. Still for that read-out and setting: next, `O=C(Cn1c(-c2cncs2)nc2ccccc21)NC1CCCC1`: “inactive”. On the same count and under the same terms, then `O=C(N/N=C/c1cccc(Br)c1)c1ccc(N2CCCC2=O)cc1`, with “inactive”.

Take `Cc1cccc(NC(=O)c2cccnc2Cl)n1`: the Potency result is “inactive”. With `CCCCSc1nnc(-c2ccc(C)cc2)o1`, the Potency was 1.58 µM (active). On the same count and under the same terms, then `COc1cccc(NC(=O)c2cc(S(=O)(=O)N3CCc4ccccc43)cn2C)c1`, with “inactive”. `C=CCNC(=O)c1ccc(C)c(Br)c1`: the Potency result was “inactive”. On to `Cc1cc(NC(=O)CSc2nc3c(cc2C#N)CCCCC3)no1`, for which the Potency was 2 µM (active).

As to `CN(C)C(=O)COC(=O)c1cccc(S(=O)(=O)N2CC3(C)CC2CC(C)(C)C3)c1` (stereo not given), the Potency entry is “inactive”. Take `CC(C)n1c(COc2ccccc2)nc2ccccc21`: the Potency result is “inactive”. Regarding `Cc1ccc(-c2cn(S(=O)(=O)c3cccc([N+](=O)[O-])c3)nc2N)cc1`, the Potency result was “inactive”. Consider `COc1ccc(/C(C)=N/NC(=O)c2ccc3nc[nH]c3c2)cc1`, for which the Potency entry is “inactive”. On the same count and under the same terms, next, `COc1ccc2nc(NC(=O)[C@@H]3CCCN3C(=O)c3cccs3)sc2c1`: “inactive”; `O=[N+]([O-])c1cccc(C2=NCCS2)c1`: “inactive”; `CC(=O)Oc1ccc(-c2cccc(C(=O)N3CCCCC3)c2)cc1`: “inactive”.

Regarding `CSCCC(NC(=O)COc1ccccc1)C(=O)N(C)CC(=O)Nc1ccc(C)cc1` (stereo not given), the Potency entry is “inactive”. For `CC1(C)CC(=O)C=C(c2ccc3ncccc3c2)C1`, the Potency result was “inactive”. Regarding `CCCCn1nc(C(=O)Nc2cccc(C(=O)NC3CC3)c2)c2ccccc2c1=O`, the Potency entry is “inactive”. Same read-out and setting: next, `CN(C(=O)COC(=O)CCCc1c[nH]c2ccccc12)c1c(N)n(Cc2ccccc2)c(=O)[nH]c1=O`: “inactive”. As to `CCOC(=O)c1sc(NC(=O)COc2ncnc3ccccc23)c(C(=O)OCC)c1C`, the Potency entry was “inactive”. Regarding `O=C(Cc1ccc(F)cc1)N/N=C/c1ccc2c(c1)OCO2`, the Potency was 2.82 µM (active).

`CCOc1ccc(C(=O)NCC(=O)N2CCN(c3ccc(C(F)(F)F)cn3)CC2)cc1`: the Potency entry was “inactive”. For `CC(=O)Nc1ccc(NC(=O)CSc2nnnn2C2CCCCC2)cc1`, the Potency entry is “inactive”.

Regarding `Cc1ccc(C(=O)Nc2c(C#N)c(C)c(C)n2Cc2ccccc2)cc1`, the Potency result is “inactive”. Same read-out and setting: next, `CC(C)C(=O)NCc1cc(-c2ccc(Cl)cc2)no1`: “inactive”.

On to `CC(C(=O)Nc1ccc(S(=O)(=O)N2CCCC2)cc1)N(C)Cc1ccc(F)cc1` (stereo not given), for which the Potency result is “inactive”. On the same count and under the same terms, next, `CCN(CC(=O)Nc1c(F)cccc1F)C(=O)c1ccc(-c2ccc(C(C)=O)cc2)o1`: “inactive”. Same read-out and setting: next, `Cc1ccc2nc(-c3ccc(NC(=O)c4cccnc4)cc3)oc2c1`: 0.199 µM (active). With `COc1ccccc1C(=O)NCCC(=O)NC1=NCCS1`, the Potency result was “inactive”. On the same count and under the same terms, then `O=C(O)c1cccc(NC(=S)N/N=C/c2c[nH]c3ccccc23)c1`, with 3.55 µM (active).
